Assay results as given in PubChem BioAssay (EPA / NIEHS).
Values joined by “and” are separate entries in the source; they are usually repeats but may differ in a detail not shown here. Equal entries are not always repeated. Inconclusive results are not listed. Where a structure was tested more than once in an assay, its records may differ in their call. Active and inactive are the calls of the source. Rule for the calls, unless noted: active = hit-call score of the fitted dose curve at least 0.9, where 1 is the maximum; inactive = score below 0.9.

What was measured:
[1] = ATG_PBREM_CIS: Attagene CIS-FACTORIAL HepG2 Assay for human Phenobarbital-responsive Enhancer Module (PBREM) (AID 2282955); settings: HepG2 PBREM cis-reporter, Attagene multiplexed transcription; actives raise or lower the signal
Method in brief: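 After a 24 h incubation with test chemical, transfected HepG2 cells yield total RNA; reporter-specific RT-PCR products are fluorescently labelled, HpaI-digested and resolved by capillary electrophoresis against ROX size standards.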

[2] = target: Paired box protein Pax-6 (Homo sapiens) (UniProt P26367); assay: ATG_Pax6_CIS: Attagene CIS-FACTORIAL HepG2 Assay for human Paired Box 6 (PAX6) (AID 2282956); settings: HepG2 CIS-FACTORIAL PAX6 reporter transcription, RNA readout; actives raise or lower the signal
Method in brief: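 DMSO-referenced bidirectional fits of reporter mRNA fluorescence; HepG2 with transient cis-promoter MRTUs, 24 h post-dose, RT-PCR plus capillary electrophoresis detection.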

[3] = ATG_PXRE_CIS: Attagene CIS-FACTORIAL HepG2 Assay for human Pregnane X Receptor Element (PXRE) (AID 2282957); settings: HepG2 Attagene CIS-FACTORIAL PXRE reporter, mRNA; actives raise or lower the signal
Method in brief: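 Using HepG2 transfected with multiple reporter transcription units, endogenous factor-driven transcription was scored as reporter mRNA after 24 h exposure.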

[4] = ATG_PPRE_CIS: Attagene CIS-FACTORIAL HepG2 Assay for human Peroxisome Proliferator-activated Response Element (PPRE) (AID 2282958); settings: HepG2 PPRE cis-element reporter, Attagene transcription factor profiling; actives raise or lower the signal
Method in brief: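 Multiplexed reporter transcription units under cis-regulatory promoters were transfected into HepG2 cells to capture endogenous factor activity. A 24 h incubation preceded RNA isolation and fluorescent RT-PCR fragment analysis.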

[5] = ATG_RORE_CIS: Attagene CIS-FACTORIAL HepG2 Assay for human RAR-related Orphan Receptor Element (RORE) (AID 2282959); settings: HepG2 Attagene cis-factorial RORE reporter, mRNA; actives raise or lower the signal
Method in brief: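 Fluorescence intensity of reporter-specific cDNA fragments, separated by capillary electrophoresis, gives the signal. Source: HepG2 liver cells transiently transfected with cis-element reporters and exposed 24 h; DMSO-normalized bidirectional fit.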

[6] = ATG_Sox_CIS: Attagene CIS-FACTORIAL HepG2 Assay for human SRY-box transcription factor (SOX) (AID 2282960); settings: HepG2 Attagene cis-factorial SOX reporter, mRNA; actives raise or lower the signal
Method in brief: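 After 24 h of chemical treatment, transfected HepG2 reporter cells are lysed for total RNA. Transcript levels come from RT-PCR with labelled primer extension and capillary electrophoresis, analysed bidirectionally versus DMSO.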

[7] = target: Transcription factor Sp1 (Homo sapiens) (UniProt P08047); assay: ATG_Sp1_CIS: Attagene CIS-FACTORIAL HepG2 Assay for human Specificity Protein 1 (Sp1) (AID 2282961); settings: HepG2 Sp1 cis-reporter transcription, actives raise or lower the signal
Method in brief: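 Sp1-driven reporter mRNA, read as capillary electrophoresis fluorescence after RT-PCR, in transiently transfected HepG2 cells dosed for 24 h; signal change in either direction relative to DMSO.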

[8] = ATG_SREBP_CIS: Attagene CIS-FACTORIAL HepG2 Assay for human Sterol Regulatory Element Binding (SREBP) (AID 2282962); settings: HepG2 Attagene cis-factorial SREBP reporter, mRNA; actives raise or lower the signal
Method in brief: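 In this cis-format assay, HepG2 liver cells express reporters controlled by promoter elements responsive to native transcription factors. Exposure lasts 24 h; reporter mRNA fluorescence from capillary electrophoresis gives the signal, fitted bidirectionally against DMSO.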

[9] = target: Signal transducer and activator of transcription 3 (Homo sapiens) (UniProt P40763); assay: ATG_STAT3_CIS: Attagene CIS-FACTORIAL HepG2 Assay for human Signal Transducer and Activator of Transcription 3 (STAT3) (AID 2282963); settings: HepG2, Attagene cis-factorial STAT3 reporter transcription; actives raise or lower the signal
Method in brief: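 Uses human liver HepG2 transiently carrying cis-regulated reporter transcription units. Following 24 h dosing, reporter mRNA induction was detected by RT-PCR and capillary electrophoresis, analysed bidirectionally versus DMSO.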

[10] = ATG_TA_CIS: Attagene CIS-FACTORIAL HepG2 Assay for human TA Basal Promoter (AID 2282964); settings: HepG2 Attagene CIS-factorial TA basal promoter reporter; actives raise or lower the signal
Method in brief: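 HepG2 cells transiently transfected with multiple reporter units under cis promoter elements, reporting endogenous transcription factor activity; this endpoint tracks the TA basal promoter as background control. Reporter mRNA after 24 h dosing measured by RT-PCR/capillary electrophoresis; bidirectional fits versus DMSO.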

[11] = ATG_TCF_b_cat_CIS: Attagene CIS-FACTORIAL HepG2 Assay for human T-Cell-Factor with beta-catenin (TCF/b-cat) (AID 2282965); settings: HepG2 TCF/beta-catenin cis-reporter transcription, actives raise or lower the signal
Method in brief: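 In this cis-format system, transfected HepG2 cells report endogenous transcription factor activity. Readout after 24 h exposure is reporter transcript abundance from RT-PCR and capillary electrophoresis, analysed for gain or loss of signal versus DMSO.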

[12] = ATG_TAL_CIS: Attagene CIS-FACTORIAL HepG2 Assay for human TAL Basal Promoter (AID 2282966); settings: HepG2 Attagene cis-factorial TAL promoter reporter; actives raise or lower the signal;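 note: background control endpoint measuring basal TAL promoter reporter mRNA not a specific factor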
Method in brief: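 After 24 hours of chemical exposure, transfected HepG2 cells yielded RNA that was converted to 6-FAM-labelled, HpaI-digested reporter fragments for capillary electrophoresis. Values derive from bidirectional fitting against DMSO controls.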

[13] = ATG_TGFb_CIS: Attagene CIS-FACTORIAL HepG2 Assay for human Transforming Growth Factor (TGF) (AID 2282967); settings: HepG2 Attagene CIS TGFb reporter, mRNA transcription; actives raise or lower the signal
Method in brief: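 HepG2 cells transiently transfected with cis-promoter-driven multiple reporter units measure endogenous TF activity; reporter mRNA quantified at 24 h by RT-PCR, FAM labeling, HpaI digestion and capillary electrophoresis. Bidirectional fit vs DMSO.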

[14] = ATG_VDRE_CIS: Attagene CIS-FACTORIAL HepG2 Assay for human Vitamin D Receptor Element (VDRE) (AID 2282968); settings: HepG2 VDRE cis-reporter transcription, actives raise or lower the signal
Method in brief: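 Transfected HepG2 reporter cells, chemical treatment 24 h. RNA isolated, cDNA amplified with reporter-specific primers, products analysed by capillary electrophoresis. Endpoint fitted in both directions versus DMSO.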

[15] = target: Estrogen receptor (Homo sapiens) (UniProt P03372); assay: ATG_ERa_TRANS: Attagene TRANS-FACTORIAL HepG2 Assay for human Estrogen Receptor alpha (ERa) (AID 2282970; active = hit-call score of the fitted dose curve at least 0.9, where 1 is the maximum); settings: HepG2 Attagene TRANS ERa GAL4 reporter, mRNA
Method in brief: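 Liver-derived HepG2 cells expressing chimeric nuclear receptor-Gal4 proteins from transient transfection were exposed for 24 hours. Gain of reporter mRNA signal versus DMSO, read by capillary electrophoresis of FAM-labelled PCR products, was recorded.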

[16] = target: Steroid hormone receptor ERR1 (Homo sapiens) (UniProt P11474); assay: ATG_ERRa_TRANS: Attagene TRANS-FACTORIAL HepG2 Assay for human Estrogen-Related Receptor alpha (ERRa) (AID 2282971; active = hit-call score of the fitted dose curve at least 0.9, where 1 is the maximum); settings: HepG2 Attagene TRANS reporter, ERRa transactivation
Method in brief: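 Reporter transcript induction was quantified by RT-PCR and capillary electrophoresis of FAM-labelled, HpaI-cut products after 24 h treatment of HepG2 cells carrying transiently transfected GAL4-UAS reporter units and an exogenous ERRa-Gal4 fusion; activity scored as increase over DMSO.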

[17] = target: X-box-binding protein 1 (Homo sapiens) (UniProt P17861); assay: ATG_Xbp1_CIS: Attagene CIS-FACTORIAL HepG2 Assay for human X-box Binding Protein 1 (XBP1) (AID 2282972); settings: HepG2 XBP1 cis-element reporter, Attagene multiplex; actives raise or lower the signal
Method in brief: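 Changes in reporter transcript abundance, read by RT-PCR and capillary electrophoresis, reflect endogenous transcription factor activity. Transfected HepG2 cells received compound for 24 hours; DMSO defined baseline for bidirectional analysis.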

[18] = ATG_M_19_TRANS: Attagene TRANS-FACTORIAL HepG2 Assay for M19 Transcription Factor (Internal Marker) (AID 2282974; active = hit-call score of the fitted dose curve at least 0.9, where 1 is the maximum); settings: HepG2 Attagene TRANS-FACTORIAL M19 internal marker reporter
Method in brief: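 Measured here: internal-marker reporter transcript from HepG2 cells transfected with MRTUs, harvested at 24 h. cDNA PCR products were 6-FAM labelled by primer extension, cut with HpaI for 2 h at 37 C, and resolved by CE.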

[19] = ATG_GAL4_TRANS: Attagene TRANS-FACTORIAL HepG2 Assay for GAL4 (Internal Marker) (AID 2282976; active = hit-call score of the fitted dose curve at least 0.9, where 1 is the maximum); settings: HepG2 Attagene TRANS GAL4 internal marker reporter
Method in brief: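 First, HepG2 cells were transfected with reporter units under GAL4-UAS control. Next, they were treated with chemical for 24 h. Finally, RNA was reverse-transcribed, PCR-amplified, FAM-labelled and resolved by capillary electrophoresis, with induction scored against DMSO.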

[20] = target: Nuclear receptor subfamily 1 group I member 3 (Homo sapiens) (UniProt Q14994); assay: ATG_CAR_TRANS: Attagene TRANS-FACTORIAL HepG2 Assay for human Constitutive Androstane Receptor (CAR) (AID 2282969; active = hit-call score of the fitted dose curve at least 0.9, where 1 is the maximum;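 note: activators raise reporter mRNA above DMSO so AC50 marks induction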); settings: HepG2 Attagene TRANS-FACTORIAL CAR reporter
Method in brief: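 Steps: transient transfection of HepG2 with multiple GAL4-UAS reporter units; 24 h compound incubation; RNA isolation, RT-PCR, 6-FAM primer extension, HpaI digest; capillary electrophoresis. Gain-of-signal relative to DMSO negative control.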

Measured: AC50

Sequence of Steroid hormone receptor ERR1 (Homo sapiens) (P11474 whole entry, looked up, the tested form may be a part): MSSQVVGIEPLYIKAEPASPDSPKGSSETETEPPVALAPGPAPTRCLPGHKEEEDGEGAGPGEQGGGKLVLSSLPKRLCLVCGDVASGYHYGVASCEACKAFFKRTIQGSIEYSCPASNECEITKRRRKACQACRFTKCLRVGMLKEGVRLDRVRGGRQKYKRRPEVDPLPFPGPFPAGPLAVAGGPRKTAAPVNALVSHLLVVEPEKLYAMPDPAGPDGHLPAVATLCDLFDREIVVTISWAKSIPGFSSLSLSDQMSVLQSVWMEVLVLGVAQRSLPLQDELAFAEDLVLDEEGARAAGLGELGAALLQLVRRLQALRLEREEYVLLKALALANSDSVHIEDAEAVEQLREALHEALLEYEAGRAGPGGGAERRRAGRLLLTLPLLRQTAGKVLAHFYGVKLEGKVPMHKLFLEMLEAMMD
Sequence of Estrogen receptor (Homo sapiens) (P03372 whole entry, looked up, the tested form may be a part): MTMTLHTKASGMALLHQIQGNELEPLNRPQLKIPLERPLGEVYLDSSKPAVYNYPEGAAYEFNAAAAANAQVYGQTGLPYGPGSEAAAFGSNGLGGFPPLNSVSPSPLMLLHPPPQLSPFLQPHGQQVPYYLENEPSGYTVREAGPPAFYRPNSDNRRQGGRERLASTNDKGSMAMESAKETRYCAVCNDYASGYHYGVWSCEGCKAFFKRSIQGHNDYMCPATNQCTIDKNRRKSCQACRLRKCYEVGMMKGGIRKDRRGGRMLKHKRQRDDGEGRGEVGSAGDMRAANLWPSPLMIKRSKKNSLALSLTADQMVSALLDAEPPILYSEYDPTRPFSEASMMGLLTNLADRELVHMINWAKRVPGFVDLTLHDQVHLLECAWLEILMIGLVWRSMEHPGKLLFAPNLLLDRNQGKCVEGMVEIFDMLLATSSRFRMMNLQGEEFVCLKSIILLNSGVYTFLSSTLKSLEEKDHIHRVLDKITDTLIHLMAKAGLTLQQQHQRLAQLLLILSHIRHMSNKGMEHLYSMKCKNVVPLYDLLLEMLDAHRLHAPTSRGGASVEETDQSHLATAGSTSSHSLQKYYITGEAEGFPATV
Sequence of Transcription factor Sp1 (Homo sapiens) (P08047 whole entry, looked up): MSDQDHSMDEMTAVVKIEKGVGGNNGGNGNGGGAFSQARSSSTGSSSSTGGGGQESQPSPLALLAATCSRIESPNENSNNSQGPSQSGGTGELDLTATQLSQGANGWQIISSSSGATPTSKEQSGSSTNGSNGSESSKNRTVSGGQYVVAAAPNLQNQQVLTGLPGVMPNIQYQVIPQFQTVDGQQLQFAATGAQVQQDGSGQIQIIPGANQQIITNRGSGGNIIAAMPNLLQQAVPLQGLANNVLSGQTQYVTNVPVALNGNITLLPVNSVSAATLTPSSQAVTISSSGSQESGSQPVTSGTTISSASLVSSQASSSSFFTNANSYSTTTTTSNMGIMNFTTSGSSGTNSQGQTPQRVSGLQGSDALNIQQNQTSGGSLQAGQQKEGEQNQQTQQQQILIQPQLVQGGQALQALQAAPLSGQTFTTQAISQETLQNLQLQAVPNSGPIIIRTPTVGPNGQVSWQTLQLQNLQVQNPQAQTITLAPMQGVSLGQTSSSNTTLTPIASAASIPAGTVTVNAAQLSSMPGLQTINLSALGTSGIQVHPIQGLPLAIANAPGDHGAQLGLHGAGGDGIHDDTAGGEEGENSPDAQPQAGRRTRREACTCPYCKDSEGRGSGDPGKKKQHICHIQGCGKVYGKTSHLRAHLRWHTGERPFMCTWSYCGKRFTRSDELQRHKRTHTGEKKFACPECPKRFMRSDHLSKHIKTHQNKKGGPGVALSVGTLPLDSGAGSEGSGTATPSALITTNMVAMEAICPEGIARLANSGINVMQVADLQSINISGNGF
Sequence of Paired box protein Pax-6 (Homo sapiens) (P26367 whole entry, looked up): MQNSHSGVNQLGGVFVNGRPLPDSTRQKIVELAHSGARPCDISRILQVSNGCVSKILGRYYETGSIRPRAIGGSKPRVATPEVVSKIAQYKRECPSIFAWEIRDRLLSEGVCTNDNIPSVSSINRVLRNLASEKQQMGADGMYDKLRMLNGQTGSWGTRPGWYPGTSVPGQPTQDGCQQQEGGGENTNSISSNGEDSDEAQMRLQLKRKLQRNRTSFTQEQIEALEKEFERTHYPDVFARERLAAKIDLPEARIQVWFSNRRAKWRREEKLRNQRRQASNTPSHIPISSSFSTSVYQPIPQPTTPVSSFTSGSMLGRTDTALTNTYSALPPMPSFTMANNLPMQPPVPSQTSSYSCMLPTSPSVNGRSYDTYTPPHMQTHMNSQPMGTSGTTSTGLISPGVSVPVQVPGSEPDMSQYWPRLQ
Sequence of X-box-binding protein 1 (Homo sapiens) (P17861 whole entry, looked up): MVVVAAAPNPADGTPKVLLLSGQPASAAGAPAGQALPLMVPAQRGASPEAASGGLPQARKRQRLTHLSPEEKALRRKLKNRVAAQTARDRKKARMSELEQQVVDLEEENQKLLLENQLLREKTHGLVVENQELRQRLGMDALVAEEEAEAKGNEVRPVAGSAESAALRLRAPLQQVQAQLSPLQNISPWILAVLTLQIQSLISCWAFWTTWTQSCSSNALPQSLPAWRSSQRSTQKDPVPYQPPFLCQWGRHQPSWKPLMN
Sequence of Nuclear receptor subfamily 1 group I member 3 (Homo sapiens) (Q14994 whole entry, looked up, the tested form may be a part): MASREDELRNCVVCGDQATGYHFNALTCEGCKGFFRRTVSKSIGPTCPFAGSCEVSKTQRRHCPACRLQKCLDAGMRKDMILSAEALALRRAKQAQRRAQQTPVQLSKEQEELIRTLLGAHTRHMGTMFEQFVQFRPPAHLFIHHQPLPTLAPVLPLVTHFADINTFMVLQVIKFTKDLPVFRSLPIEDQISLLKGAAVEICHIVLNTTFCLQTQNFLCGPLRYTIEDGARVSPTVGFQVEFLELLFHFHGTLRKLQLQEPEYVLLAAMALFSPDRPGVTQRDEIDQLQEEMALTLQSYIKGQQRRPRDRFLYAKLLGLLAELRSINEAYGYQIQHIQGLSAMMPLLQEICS
Sequence of Signal transducer and activator of transcription 3 (Homo sapiens) (P40763 whole entry, looked up): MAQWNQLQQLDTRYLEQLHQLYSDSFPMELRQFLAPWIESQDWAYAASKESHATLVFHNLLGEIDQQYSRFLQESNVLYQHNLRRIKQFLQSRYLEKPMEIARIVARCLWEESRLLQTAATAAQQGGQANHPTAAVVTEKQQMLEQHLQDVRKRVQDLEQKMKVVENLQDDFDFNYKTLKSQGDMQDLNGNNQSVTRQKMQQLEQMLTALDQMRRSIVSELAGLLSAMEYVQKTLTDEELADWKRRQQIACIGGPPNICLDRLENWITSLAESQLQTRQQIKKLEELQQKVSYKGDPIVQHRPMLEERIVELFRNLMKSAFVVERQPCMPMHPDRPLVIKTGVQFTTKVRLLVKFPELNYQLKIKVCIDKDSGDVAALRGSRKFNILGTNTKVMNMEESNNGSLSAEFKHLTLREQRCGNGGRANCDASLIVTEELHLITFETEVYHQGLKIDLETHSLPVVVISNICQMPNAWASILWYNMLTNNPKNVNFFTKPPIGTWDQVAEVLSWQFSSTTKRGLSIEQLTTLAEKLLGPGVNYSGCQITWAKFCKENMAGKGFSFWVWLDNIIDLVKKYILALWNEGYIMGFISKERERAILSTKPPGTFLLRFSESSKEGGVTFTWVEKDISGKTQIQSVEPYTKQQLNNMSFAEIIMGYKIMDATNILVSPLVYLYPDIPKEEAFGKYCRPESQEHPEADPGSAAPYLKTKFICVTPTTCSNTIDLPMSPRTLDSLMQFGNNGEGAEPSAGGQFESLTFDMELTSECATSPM

NC(=O)N1C(=O)C(C(=O)c2cc(Cl)cs2)c2cc(F)c(Cl)cc21 (configuration not stated)
active: [1] 11 µM | [3] 4.07 µM | [5] 13.7 µM | [8] 4.78 µM | [14] 9.88 µM | [17] 14.1 µM
not listed: [19] | [20]
inactive: all other assays above

O=C(O)c1ccccc1C(c1ccc(O)cc1)c1ccc(O)cc1
active: [3] 44.9 µM [middle of 4 runs] | [11] 166 µM
inactive: [1] | [2] | [4] | [5] | [6] | [7] | [8] | [9] | [10] | [11] | [12] | [13] | [16] | [17] | [18] | [19]

FC(F)(I)C(F)(F)C(F)(F)C(F)(F)C(F)(F)C(F)(F)I
active: [2] 16 µM | [10] 16 µM | [11] 11.1 µM | [20] 45.5 µM | [15] 5.93 nM
not listed: [16] | [19]
inactive: all other assays above

O=c1c(-c2ccc(O)cc2)coc2cc(O)ccc12
active: [4] 42 µM and 52.3 µM | [7] 38.8 µM | [8] 47.5 µM and 91.4 µM | [11] 27.9 µM
inactive: [1] | [2] | [3] | [4] | [5] | [6] | [7] | [8] | [9] | [10] | [11] | [12] | [13] | [20] | [17] | [19]

CCCCCCCCCCCCCC[N+](C)(C)C
active: [8] 6.57 µM and 2.76 µM | [9] 18.1 µM | [11] 17.2 µM and 7.58 µM | [16] 25.7 µM | [17] 6.33 µM
inactive: [1] | [2] | [3] | [4] | [5] | [6] | [7] | [9] | [10] | [12] | [13] | [14] | [15] | [16] | [17] | [18] | [19]

c1ccc2cc3c(ccc4ccccc43)cc2c1
active: [3] 8.53 µM and 20.8 µM | [5] 1.44 µM | [14] 7.85 µM | [15] 2.44 µM [middle of 4 runs]
inactive: [1] | [2] | [3] | [5] | [6] | [7] | [8] | [9] | [10] | [11] | [12] | [13] | [14] | [20] | [17] | [18] | [19]
